PubChem BioAssay AID1159580 (chemical genetic matrix, 2015)
“And” between values parts separate entries of the source, which are not always exact repeats. Equal values may be shown once. Screen size: about 5,500 compounds; about 2,000 (36%) were called active. Another 18% or so got no clear call; they are omitted. Rule as the data show it: active = normalized growth mostly below about 0.91 (no sharp cut-off); inconclusive = no clear call, values can overlap the other calls; inactive = mostly above about 0.92. Some of the results follow.

Assay: chemical genetic growth profiling, strain panel (AID 1159580);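 also: tested at 20 µM; growth read once vehicle control cultures reached saturation at 30 °C; 1 = growth at the plate median or of vehicle wells; lower values mean less growth of the strain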
Details: S. cerevisiae deletion strains, growth OD

Measured: normalized growth

CCCC(C)C1(CC)C(=O)NC(=O)NC1=O (configuration not stated)
inactive: locus YAL013W, strain DEP1, stronger effect = lower value 1.01 | locus YAL021C, strain ccr4, stronger effect = lower value 0.996 | locus YAL026C, strain drs2, stronger effect = lower value 1 | locus YAL030W, strain snc1, stronger effect = lower value 1 | locus YBL061C, strain skt5, stronger effect = lower value 1 | locus YBR009C, strain hhf1, stronger effect = lower value 1.01 | locus YBR021W, strain FUR4, stronger effect = lower value 1 | locus YBR023C, strain chs3, stronger effect = lower value 1 | locus YBR171W, strain sec66, stronger effect = lower value 1 | locus YBR229C, strain ROT2, stronger effect = lower value 1.01 | locus YBR231C, strain swc5, stronger effect = lower value 0.994 | locus YBR279W, strain paf1, stronger effect = lower value 1 | locus YCL011C, strain gbp2, stronger effect = lower value 1 | locus YCL016C, strain dcc1, stronger effect = lower value 0.999 | locus YCL029C, strain bik1, stronger effect = lower value 1.03 | locus YCL061C, strain MRC1, stronger effect = lower value 1 | locus YCL069W, strain vba3, stronger effect = lower value 0.998 | locus YCR088W, strain abp1, stronger effect = lower value 0.996 | locus YDL005C, strain med2, stronger effect = lower value 0.992 | locus YDL035C, strain GPR1, stronger effect = lower value 1.03 | locus YDL040C, strain nat1, stronger effect = lower value 1 | locus YDL074C, strain BRE1, stronger effect = lower value 1.03 | locus YDL101C, strain DUN1, stronger effect = lower value 1.02 | locus YDL134C, strain PPH21, stronger effect = lower value 1.02 | locus YDL185W, strain tfp1, stronger effect = lower value 1.02 | locus YDL192W, strain arf1, stronger effect = lower value 1.02 | locus YDR001C, strain nth1, stronger effect = lower value 0.998 | locus YDR069C, strain doa4, stronger effect = lower value 1 | locus YDR101C, strain arx1, stronger effect = lower value 1.01 | locus YDR137W, strain rgp1, stronger effect = lower value 1.03 | locus YDR150W, strain NUM1, stronger effect = lower value 1.02 | locus YDR159W, strain sac3, stronger effect = lower value 0.995 | locus YDR162C, strain NBP2, stronger effect = lower value 1.03 | locus YDR195W, strain ref2 0.982 | locus YDR297W, strain sur2, stronger effect = lower value 1 | locus YDR318W, strain mcm21, stronger effect = lower value 1.03 | locus YDR334W, strain swr1, stronger effect = lower value 1.01 | locus YDR335W, strain msn5, stronger effect = lower value 1 | locus YDR388W, stronger effect = lower value 1.01 | locus YDR392W, strain spt3, stronger effect = lower value 1.02 | locus YDR502C, strain sam2, stronger effect = lower value 1.02 | locus YEL003W, strain gim4, stronger effect = lower value 1.01 | locus YEL037C, strain rad23, stronger effect = lower value 0.992 | locus YEL061C, strain CIN8 (second series), stronger effect = lower value 1 | locus YEL061C, strain CIN8, stronger effect = lower value 1.01 | locus YER015W, strain faa2, stronger effect = lower value 1 | locus YER016W, strain bim1, stronger effect = lower value 1.03 | locus YER110C, stronger effect = lower value 1.01 | locus YER111C, strain swi4, stronger effect = lower value 0.988 | locus YER155C, strain BEM2 (second series), stronger effect = lower value 0.999 | locus YER155C, strain BEM2, stronger effect = lower value 1.01 | locus YER167W, strain BCK2, stronger effect = lower value 1.03 | locus YFR010W, strain ubp6, stronger effect = lower value 1.01 | locus YGL078C, strain dbp3, stronger effect = lower value 1.01 | locus YGL086W, strain mad1, stronger effect = lower value 1.02 | locus YGL167C, strain pmr1, stronger effect = lower value 1 | locus YGL173C, strain kem1, stronger effect = lower value 0.993 | locus YGL227W, strain vid30, stronger effect = lower value 0.99 | locus YGL240W, strain doc1, stronger effect = lower value 0.989 | locus YGL248W, strain PDE1, stronger effect = lower value 1.01 | locus YGL253W, strain hxk2, stronger effect = lower value 1 | locus YGR078C, strain PAC10, stronger effect = lower value 1.02 | locus YGR135W, strain pre9, stronger effect = lower value 1 | locus YGR229C, strain SMI1, stronger effect = lower value 1.02 | locus YGR252W, strain gcn5, stronger effect = lower value 1.05 | locus YHR013C, strain ard1, stronger effect = lower value 0.978 | locus YHR027C, strain rpn1, stronger effect = lower value 1 | locus YHR030C, strain SLT2, stronger effect = lower value 1.01 and 0.987 | locus YHR079C, strain IRE1 (second series), stronger effect = lower value 1.02 | locus YHR079C, strain IRE1, stronger effect = lower value 0.979 | locus YHR094C, strain hxt1, stronger effect = lower value 1.01 | locus YHR129C, strain ARP1, stronger effect = lower value 1 | locus YHR142W, strain chs7, stronger effect = lower value 1 | locus YHR200W, strain rpn10, stronger effect = lower value 1.02 | locus YIL066C, strain RNR3, stronger effect = lower value 1.01 | locus YIL073C, strain SPO22, stronger effect = lower value 1.08 | locus YIL125W, strain kgd1, stronger effect = lower value 1.02 | locus YIR030C, strain dcg1, stronger effect = lower value 1.02 | locus YJL092W, strain hpr5, stronger effect = lower value 0.995 | locus YJL095W, strain BCK1 (second series), stronger effect = lower value 1 | locus YJL095W, strain BCK1, stronger effect = lower value 1.02 and 0.993 | locus YJL115W, strain asf1, stronger effect = lower value 0.999 | locus YJL129C, strain trk1, stronger effect = lower value 1.02 | locus YJL134W, strain LCB3, stronger effect = lower value 1.01 | locus YJL154C, strain vps35, stronger effect = lower value 1 | locus YJL164C, strain tpk1, stronger effect = lower value 1.01 | locus YJL166W, strain qcr8, stronger effect = lower value 1 | locus YJL168C, strain set2, stronger effect = lower value 1.03 | locus YJL187C, strain SWE1 (second series), stronger effect = lower value 1.01 | locus YJL187C, strain SWE1, stronger effect = lower value 0.999 | locus YJR043C, strain POL32, stronger effect = lower value 1.05 | locus YJR066W, strain TOR1, stronger effect = lower value 0.954
